Results: ChEMBL document CHEMBL3433997, “St. Jude Leishmania screening dataset” (2016)

Key:
Assay type in all cases: functional
[1] = target: Solute carrier family 2, facilitated glucose transporter member 1 (Homo sapiens) (UniProt P11166); test: ST_JUDE_LEISH: Cytotoxicity at 2uM final concentration against transgenic Leishmania Mexicana promastigotes LmGLUT1 that are glucose transport deficient and complemented with the human glucose transporter GLUT1. Activity is measured by DNA content using SYBR green in vitro
[2] = target: Hexose transporter 1 (Plasmodium falciparum) (UniProt O97467); test: ST_JUDE_LEISH: Cytotoxicity at 2uM final concentration against transgenic Leishmania Mexicana promastigotes LmPfHT that are glucose transport deficient and complemented with the Plasmodium falciparum hexose transporter. Activity is measured by DNA content using SYBR green in vitro
[3] = target: Glucose transporter (Leishmania mexicana) (UniProt O61059); test: ST_JUDE_LEISH: Cytotoxicity at 2uM final concentration against transgenic Leishmania Mexicana promastigotes LmGT2 that are glucose transport deficient and complemented with the L. Mexicana glucose transporter 2. Activity is measured by DNA content using SYBR green in vitro

Solute carrier family 2, facilitated glucose transporter member 1 (Homo sapiens), sequence (P11166 whole entry): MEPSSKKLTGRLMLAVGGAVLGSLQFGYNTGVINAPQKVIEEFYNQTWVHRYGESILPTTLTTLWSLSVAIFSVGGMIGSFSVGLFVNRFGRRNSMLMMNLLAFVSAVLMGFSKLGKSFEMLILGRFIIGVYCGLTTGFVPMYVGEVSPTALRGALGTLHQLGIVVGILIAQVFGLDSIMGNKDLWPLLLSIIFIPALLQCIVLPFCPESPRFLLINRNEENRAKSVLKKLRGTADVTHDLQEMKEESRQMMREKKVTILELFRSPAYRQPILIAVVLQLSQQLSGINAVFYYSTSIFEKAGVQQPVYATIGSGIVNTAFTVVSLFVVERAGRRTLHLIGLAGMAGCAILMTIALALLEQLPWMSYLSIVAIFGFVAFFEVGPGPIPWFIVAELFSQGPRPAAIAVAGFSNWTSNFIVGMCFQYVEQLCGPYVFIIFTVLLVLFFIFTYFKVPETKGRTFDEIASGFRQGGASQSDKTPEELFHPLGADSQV

SMILES | inhibition [1] [%] | inhibition [2] [%] | inhibition [3] [%]
CCCCCCCCCN(CCC)C(=O)[C@@H]1OC(C(=O)OC(c2ccccc2)c2ccccc2)=C[C@H](NC(=O)OC(C)(C)C)[C@H]1NC(C)=O | 2.98 | 2.98 | 1.47
CCCCCN1CCCC(CNS(=O)(=O)c2cccc(C(=O)Nc3ccc(C(F)(F)F)cc3)c2)C1 (stereo unspecified) | 0.67 | -0.91 | -0.09
O=C(NCc1cccc2ccccc12)c1ccc(CNC2CCN(Cc3ccccc3)CC2)cc1 | 1.65 | 2.12 | 4.22
CC(C)CNCc1ccc(-c2cccc(CNc3ccc4ncccc4c3)c2)cc1 | 4.79 | 3.71 | 2.69
CN1CCN(CCCN(Cc2csc(-c3ccc(CNCc4ccccc4)cc3)n2)S(=O)(=O)c2ccccc2Cl)CC1 | 1.75 | 0.37 | 2.9
COc1ccc(C2CC(c3ccccc3)=NN2C(=O)c2ccc(Br)o2)cc1 (stereo unspecified) | -0.17 | 0.43 | 0.09
CCOc1ccc(OCC(=O)Nc2nc(-c3ccc(OC)cc3)c(C)s2)cc1 | 0.75 | 1.74 | 1.45
ON=C1CCc2cc(-c3cc(-c4ccc(OC5CCNCC5)cc4)oc3-c3ccncc3)ccc21 | 1.43 | 3.53 | -0.04
COc1c(C2CCN(CCCCNC(=O)c3ccc(-c4ccc(NC(=O)C(F)(F)F)cc4)cc3)CC2)ccc2c1CCCC2 | 1.22 | 4.26 | 0.3
CCCCCCCC1CC(CC(=O)Nc2ccnc3ccc(OC)cc23)CN1 (stereo unspecified) | 1.6 | 0.43 | 0.67
CCOc1cc(C(=O)NC2CCN(Cc3ccccc3)CC2)ccc1-c1nc2cc(Cl)c(Cl)cc2[nH]1 | 2.82 | 5.07 | -0.27
CCNc1c2ccc(Cl)cc2nc2ccc(OC)cc12 | 2.46 | 4.37 | 1.15
Fc1cc(Cl)ccc1Nc1ccnc2cc(-c3ccc(CNCCN4CCOCC4)o3)ccc12 | 1.58 | 1.07 | 0.9
c1ccc(COc2ccc(Nc3ncnc4cnc(-c5ccc(CNc6cccnc6)o5)cc34)cc2)cc1 | 3.94 | 3.46 | 0.83
CNC(=O)/C=C/c1cc(NC(=O)Nc2cc(C)nc3c(F)cccc23)ccc1OC | 3.93 | 2.38 | 3.44
Cc1ccc2nc(-c3ccc(C(=O)NCc4ccc(Cl)c(Cl)c4)cc3)[nH]c2c1C | 2.57 | 0.03 | 0.59

SMILES | inhibition [1] [%] | inhibition [2] [%] | inhibition [3] [%]
COc1ccccc1CCN1CCC(CN(C)Cc2ccc(O)c(Cl)c2)CC1 | 2.46 | 5.47 | 4.27
O=C(CN1CCN(C(C(=O)Nc2cc(C(F)(F)F)ccc2Cl)c2ccccc2)CC1)NC1CC1 (stereo unspecified) | 0.74 | 2.72 | 3.2
Nc1nc(N)c2cc(Cc3ccccc3Cl)cnc2n1 | -0.18 | 2.28 | 1.45
Cc1cccc2nc(-c3cccc(-c4ccc(CN5CCC(C(N)=O)CC5)cc4)c3)[nH]c12 | 9.22 | 9.68 | 9.06
O=[N+]([O-])c1cccc(-n2nc(NCc3ccc(Cl)cc3)nc2-c2ccc(F)c(C(F)(F)F)c2)c1 | 1.19 | 2.33 | 0.17
CCCCn1c(=N)c(C(=O)NCc2cccnc2)cc2c(=O)n3cccc(C)c3nc21 | 4.38 | 5.85 | 2.74
O=C(Nc1ccon1)c1cc(-c2cccnc2)nc2ccc(Cl)cc12 | 5.01 | 3.36 | 3.02
Cn1c(-c2ccccc2)cc2c3c(N)nc(N)nc3ccc21 | 105 | 104 | 98.2
CCN(CC)CCN(Cc1ccc(-c2ccc(C(F)(F)F)cc2)cc1)C(=O)Cn1c(CCc2cccc(F)c2F)cc(=O)c2c1CCCC2 | 11.6 | 12.3 | 9.85
O=C(Nc1cc(Cl)ccc1Cl)N[C@H]1CCN(CCCCCNC(=O)C2CC2c2ccc(Cl)c(Cl)c2)C1 (stereo partly specified) | 1.43 | 1.2 | 4.46
CCN(CC)CCNc1ccnc2[nH]c3ccc([N+](=O)[O-])cc3c12 | 3.68 | 3.92 | 3.99
CN(C)c1cc2c(Nc3ccc4nc(Cc5ccccc5)[nH]c4c3)ncnc2cn1 | 4.02 | 5.87 | 2.46
CC(C)(C)NC(=O)c1ccc(Oc2ccc(OC(F)(F)F)cc2)c(NC(=O)C(C)(C)C)c1 | -3.08 | -1.32 | -2.26
CC1CN(c2cccc3c2nc(-c2cncc(C#N)c2)n3CCNCc2ccccc2)CC(C)O1 (stereo unspecified) | 3.09 | 2.38 | 2.56
Cc1noc(-c2ccc3c(c2)CCN(CCC2CCC(NC(=O)c4cc5ccccc5[nH]4)CC2)CC3)n1 (stereo unspecified) | 2.93 | 2.28 | 1.98
Cc1cccc(C(=O)Nc2ccnc(N3CCC(N(C)Cc4ccccc4)CC3)c2)c1 | -1.46 | -0.98 | -0.83
